# Assay outcomes as filed in PubChem BioAssay.
# Tb PYK inh – inhibitors of Trypanosoma brucei pyruvate kinase. Potency, µM (titrated, usually from 76.8 µM), hits mostly inhibitors. 410,000 compounds, 0.12% hits. Q57TT1. TbPYK enzyme, Kinase-Glo Plus ATP luminescence, 45 min; also: nearly all actives have a fitted effect of over 50% in size
#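 Activity of T. brucei pyruvate kinase was followed by Kinase-Glo Plus luminescence after the enzyme reacted 45 min at room temperature with 130 uM ADP (final) and substrate. Test compounds were added before ADP at multiple concentrations.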
# FBPA Giardia inh – blocks Giardia fructose-bisphosphate aldolase activity | purified Giardia FBPA | Potency, µM (top dose mostly 59.6 µM), hits mostly inhibitors | 290,000 compounds, 0.71% hits; also: nearly all actives have a fitted effect of over 55% in size
#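 Giardia FBPA (40 nM reagent) was preincubated 10 min at RT with compound (up to 57.5 uM final), then substrate plus GAPDH/TPI/NAD/arsenate coupling system with diaphorase/resazurin was added; resorufin fluorescence (525/598 nm) was read after 20 min.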
# LmPK inh – LmPK (Leishmania mexicana) enzyme inhibition. Q27686. purified LmPK, Kinase-Glo ATP luminescence, 1 h. Potency, µM (highest dose often 57.5 µM), usual class: inhibitors. 290,000 compounds, 0.37% hits. AID 1721
# Target sequence (Q27686 whole entry, looked up): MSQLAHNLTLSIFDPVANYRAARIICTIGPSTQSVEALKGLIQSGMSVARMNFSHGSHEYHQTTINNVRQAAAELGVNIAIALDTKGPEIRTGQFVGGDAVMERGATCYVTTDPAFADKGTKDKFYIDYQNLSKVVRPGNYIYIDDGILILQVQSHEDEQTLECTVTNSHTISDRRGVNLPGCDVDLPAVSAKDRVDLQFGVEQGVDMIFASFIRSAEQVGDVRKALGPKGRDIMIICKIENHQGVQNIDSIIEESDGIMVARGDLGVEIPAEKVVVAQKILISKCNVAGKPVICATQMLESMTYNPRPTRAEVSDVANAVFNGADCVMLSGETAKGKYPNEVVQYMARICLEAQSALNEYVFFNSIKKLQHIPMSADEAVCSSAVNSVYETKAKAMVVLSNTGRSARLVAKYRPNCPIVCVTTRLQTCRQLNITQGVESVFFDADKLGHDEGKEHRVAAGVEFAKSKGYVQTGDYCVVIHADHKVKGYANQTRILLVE
#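 0.1 nM LmPK, 0.5 mM PEP, 0.1 mM ADP; 50 mM imidazole pH 7.2, 7 mM MgCl2, 50 mM KCl; 1 h RT. Kinase-Glo luminescence readout, normalized to no-enzyme (full inhibition) and uninhibited wells.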
# Cycloheximide cs – counter-screen for Shiga toxin inhibitors: cycloheximide protein synthesis inhibition. AID 2314. max response, %. 300,000 compounds, 12% hits. cell reporter, cycloheximide protein synthesis inhibition counterscreen; in the data active = max response mostly above about 13%, no sharp cut-off; inactive = mostly below about 14%; also: read at 38.3 µM for the half of the compounds with a filed dose
# Shiga toxin inh – blocks Shiga toxin action in Vero cells | Vero cells, Shiga toxin protein synthesis inhibition reporter | inhibition, % at 38.7 µM | 290,000 compounds, 9.2% hits; in the data active = inhibition mostly above about 28%, no sharp cut-off; inactive = mostly below about 43%
# RE007 growth inh – less growth of the S. pombe RE007 Vpr strain | AID 651644 | S. pombe RE007 Vpr strain, BacTiter-Glo ATP luminescence, 24 h | Potency, µM (top dose mostly 92.2 µM), most hits filed as inhibitors | 360,000 compounds, 0.21% hits; active = well fitted falling curve with a large enough effect; inconclusive = small, poorly fitted or top-dose-only effect; inactive = no such curve, though single readings can be large or run the other way; also: nearly all actives have a fitted effect of over 50% in size
#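 Fission yeast strain RE007, carrying one chromosomally integrated HIV-1 vpr copy, was seeded at OD 0.01 in PMG+AL medium with 23 nL pinned compound. After 24 h at 30 °C and 99% humidity, viability was read by BacTiter-Glo luminescence.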
# Numbers stand for hits; . = inactive; ? = inconclusive; / = no result shown; + = active, no number; [ ] = dose if it differs, or a comment. The sample as a whole holds a higher share of hits than the screen did. Unless noted, calls follow the shape of the dose curve; as a rule, active = well fitted curve in the direction sought with a large enough effect; inconclusive = small, poorly fitted or top-dose-only effect, or another doubt; inactive = no such curve, though single readings can be large; an effect the other way counts as inactive or inconclusive.
SMILES,Tb PYK inh,FBPA Giardia inh,LmPK inh,Cycloheximide cs,Shiga toxin inh,RE007 growth inh
N=C1/C(=C/c2ccc(OCc3ccccc3F)cc2)C(=O)N=C2SC(CC(=O)N3CCOCC3)=NN12,.,.,.,23,85,.
Fc1ccc(Nc2nc(-c3ccoc3)nc3ccccc23)cc1,/,.,/,/,/,/
Cc1cc(CNC(=O)CCc2nnc(CCCc3ccccc3)o2)nn1C,.,.,.,37,33,.
CCOc1cccc(/C(O)=C2/C(=O)C(=O)N(Cc3cccnc3)C2c2ccco2)c1 (configuration not stated),.,.,.,22.2,.,.
Cc1cc(C)cc(N=c2c([N+](=O)[O-])nn(-c3ccc(Cl)cc3)n2O)c1,.,.,.,.,.,.
CCCCc1nc(S(=O)(=O)c2ccc(Cl)cc2)c(N2CCOCC2)o1,.,.,.,27,34,.
CN1C(=O)/C(=C/C=C2\SCCN2C)SC1=S,/,.,.,58,82,/
CCC(=O)N/C(N)=N/c1nc(C)c2cc(OC)ccc2n1,.,.,.,23.3,71.2,.
O=C(CSc1ncn[nH]1)N1N=C2/C(=C/c3ccco3)CCCC2C1c1ccco1 (configuration not stated),.,.,.,.,.,.
CC[C@H](C)[C@H](NC(=O)CNC(=O)[C@H](CCCNC(=N)N)NC(=O)CNC(=O)[C@@H](NC(=O)[C@H](Cc1ccc(O)cc1)NC(=O)[C@H](Cc1c[nH]c2ccccc12)NC(=O)[C@H](C)NC(=O)[C@@H]1CCCN1C(=O)[C@H](CC(N)=O)NC(=O)[C@@H](NC(=O)[C@H](CC(=O)O)NC(=O)[C@@H]1CCCN1C(=O)[C@@H](N)[C@@H](C)O)[C@@H](C)CC)[C@@H](C)O)C(=O)N[C@@H](CCCNC(=N)N)C(=O)N1CCC[C@H]1C(=O)N[C@H](C(=O)NCC(=O)N[C@@H](CCCNC(=N)N)C(=O)N[C@@H](Cc1ccccc1)C(N)=O)C(C)C,/,.,/,.,.,/
O=C(Nc1ccc(NC(=O)C2CC2)nc1)c1ccccc1F,.,.,.,24,79,.
Cc1sc2nc(C)n(/N=C/N(C)C)c(=O)c2c1C,.,.,.,.,.,.
Cc1ccc(CCNC(=O)NC(C)(C)C)cc1,.,.,.,30,69,.
Cc1cncc(C(=O)O)[n+]1[O-],.,/,/,/,/,/
COc1ccc(C2c3c(oc4ccc(Cl)cc4c3=O)C(=O)N2CCN2CCOCC2)cc1 (configuration not stated),.,.,.,13.0,.,.
CN(C)/C=C(\C#N)C(=O)Nc1ccccc1,.,.,.,32,57,.
COC(=O)C1CCCCN1C(=O)c1ccc2oc(Cc3ccccc3)nc2c1 (configuration not stated),.,/,.,66.9,82.7,.
Cc1ccn2cc(-c3cccc(S(=O)(=O)N4CCCCC4)c3)nc2c1,.,/,.,21,.,.
CCN(CC)Cc1c(O)ccc2c(=O)c(-c3ccc(Cl)cc3)coc12,.,.,.,.,.,.
Cc1ccc(-c2cn(-c3cccc(Cl)c3)c(S(=O)(=O)CC(=O)Nc3cccc(C)c3)n2)cc1,.,/,/,/,/,/
Cc1cc(C(=O)CSc2nnc(-c3ccco3)o2)c(C)n1Cc1ccco1,.,.,.,31,96,.
O=[n+]1c2c(n([O-])c3cc(F)c(N4CCCC4)cc31)CCCC2,.,?,.,30,61,.
CCC1CCC2(CC1)NC(CO)(CO)CO2 (configuration not stated),.,.,.,.,.,.
COc1ccccc1-c1ccc(SCC(=O)N2CCOCC2)nn1,.,.,.,.,.,.
COC(=O)NNC(=O)c1ccc(C(C)(C)C)cc1,.,.,.,30,23,.
SMILES,Tb PYK inh,FBPA Giardia inh,LmPK inh,Cycloheximide cs,Shiga toxin inh,RE007 growth inh
O=C1CCC(=O)N1CCSC(=S)N1CCSCC1,.,.,.,14,60,.
CCOc1ccccc1NC(=O)C(OC(=O)c1cnc(C)cn1)c1ccccc1 (configuration not stated),.,/,/,/,/,.
COc1ccc(C(=O)Oc2ccc3c(c2)OCO3)cc1OC,.,.,.,30,75,.
O=C1CCSC2(C(=O)N(Cc3ccc(F)cc3)c3ccccc32)N1c1ccc(F)c(F)c1 (configuration not stated),.[15.4 µM],/,/,/,/,/
O=C(N=Nc1c(O)[nH]c2ccccc12)c1ccc(CN2CCOCC2)cc1,.,.,.,.,.,.
Cc1ccc(NC(=O)c2cccc(OC(F)F)c2)c(OC(F)F)c1,.,.,.,.,.,/
COc1ccc(-c2nnc(N(C)C(=O)C3CCCO3)s2)cc1 (configuration not stated),.,.,.,26,+,.
CCc1ccc(C(=O)Nc2nc3ccccc3[nH]2)cc1,.,.,?,.,.,.
Cc1cccc(OCC(=O)Nc2ccccc2OCc2cc(=O)n3ccccc3n2)c1,.,/,/,/,/,/
CC(=O)c1cnc2nc(SCc3cccc(C)c3)nn2c1C,.,.,.,9.4,.,.
O=C(CSc1nc2ccccc2[nH]1)c1c[nH]c2ccccc12,.,.,.,29,72,.
Cc1ccccc1NS(=O)(=O)c1ccc2[nH]cc(C(=O)NCCc3ccccc3)c(=O)c2c1,.,/,/,/,/,/
COC(=O)c1cc(O)c(OCc2ccccc2)c(O)c1,.,.,.,18,.,.
CC(=O)N1CCOc2cc(S(=O)(=O)NCc3ccccc3Cl)c(C)cc21,.,/,/,/,/,/
COc1ccccc1N1CCN(C(=O)CSc2n[nH]c(-c3ccccc3Cl)n2)CC1,.,/,/,/,/,/
COc1cccc(NC(=S)Nc2cc(C)cc(C)n2)c1,.,.,.,49,56,.
CC1Cc2nc(SCC(=O)c3ccccc3)n(Cc3ccccc3)c(=O)c2S1 (configuration not stated),.,.,.,14,41,.
C/C(=N/NC(=O)CCc1ccccc1)c1ccc2c(c1)OCO2,.,.,.,.,.,.
Nc1[nH]c(N=NC(=O)c2ccccc2O)c2ccccc12,.,?,.,58.4,81.3,.
CC1CCC(NC(=O)Cn2ncc3ccccc32)CC1 (configuration not stated),.,.,.,18,+,.
CC(C)CCNC(=O)C1CCN(C(=O)c2cc3sccc3n2Cc2ccc(Cl)cc2)CC1,.,/,/,/,/,/
C/C(=N\NC(=O)c1ccccc1F)c1cccc(NC(=O)c2ccccc2)c1,.,/,.,24,52,.
O=C(Nc1cccc(O)c1)c1cc(-c2cccs2)on1,.,.,.,30,77,.
CCOc1ccccc1NC(=O)Cn1c(=O)n(-c2ccc(C)cc2)c(=O)c2c1cnn2C,.,/,/,/,/,/
O=C(NC12CC3CC(CC(C3)C1)C2)N1CCN(C(=O)C2CCCO2)CC1 (configuration not stated),.,.,.,11,.,.
